These results are taken from PubChem BioAssay (NCI).

The structures appear in SMILES notation. The panel holds about 83,000 compounds, 20% with a hit somewhere; the sample as a whole holds those more often.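 Cells were grown in 96-well plates and exposed to the test compound at a single concentration for 48 hours; results are reported as percent growth, with values below 10 considered active.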 Calls of active or inactive are those of the source.

This test has as its system HL-60(TB) leukemia. As to the kind of experiment: NCI-60 one-dose screen, 48 h (100 = growth as untreated, 0 = no growth, -100 = all killed). The following applies: 10 µM unless noted.
Consider `O=S(=O)(NCCNc1nccc(-c2c(-c3ccc(F)c(O)c3)nc3sccn23)n1)c1ccccc1`, for which the growth is 71% (inactive).

In the case of `O=[N+]([O-])c1ccc(N=Nc2ccccc2)cc1`, the growth was 67.1% (inactive).

Consider `CCC(=O)C1C(=O)c2ccccc2C1=O`, for which the growth was 75.3% (inactive).

As for `COc1nc2c(c(=O)[nH]1)C(c1ccc(Oc3ccnc4cc(Cl)ccc34)c(OC)c1)C=C(c1cc(OC)c(OC)c(OC)c1)N2` (stereo not given), the growth is 97.9% (inactive).

With `COCCn1cc(-c2csc(-c3c[nH]c4ccc(Br)cc34)n2)c2cccnc21`, the growth was 20.5% (inactive).

Regarding `NC(=O)c1cc(Br)ccc1NC(=O)/C=C/c1ccccc1`, the growth is -22.9% (active).

For the compound `CCCCOc1c(N)cccc1C(=O)OCCN(CC)CC`, the growth is 64.3% (inactive).

In the case of `CCCCNc1nnc2n(Cc3ccccc3)c(=O)c3c4c(sc3n12)CCCC4`, the growth is 90.5% (inactive).

Take `O=C(/C=C\c1cccc([N+](=O)[O-])c1)/C=C/c1cccc([N+](=O)[O-])c1`: the growth was 123% (inactive).

In the case of `COc1ccc(-c2nc3ccc(Cc4ccc5nc(-c6ccc(OC)cc6)[nH]c5c4)cc3[nH]2)cc1`, the growth was 9.66% (active).

For `O=C(Nc1ccc2ncnc(Nc3ccc(Oc4cccc(F)c4)c(Cl)c3)c2c1)c1ccc(CNCCO)cc1`, the growth is 22.3% (inactive).

Turning to `c1ccc2c3c([nH]c2c1)C(c1ccc(C2NCCc4c2[nH]c2ccccc42)cc1)NCC3` (stereo not given), the growth was -63.2% (active).

For `Cc1nn(-c2nc3ccccc3[nH]2)c2c1C(c1ccc3c(c1)OCO3)CC(=O)N2` (stereo not given), the growth is -24.3% (active).

As for `COc1ccc(NC2=C(I)C(=O)c3ncccc3C2=O)cc1`, the growth was -47.5% (active).

Consider `O=C(NCCCl)NCCN1c2nc3ccccc3cc2Sc2cc3ccccc3nc21`, for which the growth was 24.3% (inactive).

With `Nc1[nH]nc2nc(-c3ccccc3)n3c4ccccc4nc3c12`, the growth was 97.5% (inactive).

For the compound `COc1cc(C2CC(c3cccc(Nc4ccncc4)c3)=NN2c2cc(Cl)cc(Cl)c2)cc(OC)c1OC` (stereo not given), the growth was -44.7% (active).

For `OC(c1cc(-c2ccccc2)nc2ccc(Cl)cc12)C1CCCCN1` (stereo not given), the growth is 49.7% (inactive).

In the case of `COCCOc1cc2ncnc(N3CCN(c4cc(S(C)(=O)=O)c(C)cc4Cl)CC3)c2cc1OCCOC`, the growth was 97.4% (inactive).

Regarding `N=C(c1ccccc1)N(Cc1ccccc1)Cc1ccccc1`, the growth was 82.6% (inactive).

`Cc1ccc(NC(=O)N[C@@H](Cc2cc(F)cc(F)c2)C(=O)N[C@@H]2C(=O)N3CCC[C@H]3C(=O)N3CCCC[C@H]3C(=O)N[C@@H](C)C(=O)N3C[C@H](C)C[C@H]3C(=O)O[C@H]2C)cc1`: the growth is 11.6% (inactive).

As to `COc1ccc(/C=C/C(=O)c2ccc3cc(OC)c(OC)cc3c2)cc1OC`, the growth was 44.7% (inactive).

On to `CC(C)n1cc2c(N)ncnc2n1`, for which the growth is 101% (inactive).

For `CCOC(=O)NNc1nncc2ccccc12`, the growth is 103% (inactive).

Turning to `COc1cc(NC(=O)C2=C(C)NC(C)=C(C(=O)Nc3cc(OC)c(Cl)cc3OC)C2c2cccc([N+](=O)[O-])c2)c(OC)cc1Cl`, the growth was 15.5% (inactive).

For `O=c1oc2c(cnc3ccccc32)cc1-c1cccc(Cl)c1`, the growth was 102% (inactive).

`COc1ccc(-c2nc(-c3ccccc3)c(-c3ccccc3)[nH]2)cc1OC1CCCC1`: the growth is 83.1% (inactive).

In the case of `O=C(c1ccccc1)N1N=C(c2ccccc2)CC1c1nnc2n(Cc3ccccc3)c(=O)c3c4c(sc3n12)CCCC4` (stereo not given), the growth was 97.7% (inactive).

Regarding `Cc1cccc(/C=C2\N=C(c3ccccc3)N(c3ccc(S(N)(=O)=O)cc3)C2=O)c1`, the growth is 92.7% (inactive).

On to `O=C(CC1(O)C(=O)Nc2ccc(Br)cc21)c1ccc(Cl)cc1` (stereo not given), for which the growth was 80.1% (inactive).

For `COc1ccc(-c2nnc(N3CCN(C(=O)CN4CCN(c5ccc(Cl)cc5)CC4)CC3)nc2-c2ccc(OC)cc2)cc1`, the growth was -37.4% (active).

Take `CC(C)C(=O)Nc1nc2c(s1)CCCc1ccn(S(=O)(=O)c3ccccc3)c1-2`: the growth is 83.8% (inactive).

On to `Cc1ccc(-c2cc3c(cc2O)C2CCCCC2(N2CCOCC2)O3)cc1` (stereo not given), for which the growth was 96.1% (inactive).

Turning to `NC(=O)NCCO`, the growth is 109% (inactive).

In the case of `CCCN(CCC)c1ccc(/C=C/c2ccc3cc(OCC)ccc3n2)cc1`, the growth was 54.3% (inactive).

On to `O=C(COc1ccc(Cl)cc1Cl)N1N=C(c2ccc(Cl)cc2Cl)CC1(O)c1cc(F)c(Cl)cc1Cl` (stereo not given), for which the growth was -97.5% (active).

For the compound `O=C1/C(=C/c2ccc([N+](=O)[O-])cc2)CN(C(=O)CCN2CCC(=NO)CC2)C/C1=C\c1ccc([N+](=O)[O-])cc1`, the growth was 2.62% (active).

For the compound `COc1cc(/C=C/C(=O)N2CCC=CC2=O)cc(OC)c1OC`, the growth was -13.1% (active).

Take `COc1ccc(-c2cc(-c3cccs3)n(N=O)c(=O)c2C#N)cc1`: the growth is 94.7% (inactive).

Consider `CCCCCSc1ccc2nc(NC(=O)OCCC)sc2c1`, for which the growth was 5.41% (active).
